Screens deposited in PubChem by National Center for Advancing Translational Sciences (NCATS).
TDP1 cell noCPT: qHTS for Inhibitors of human tyrosyl-DNA phosphodiesterase 1 (TDP1): qHTS in cells in absence of CPT; actives 15% (n = 420,000); DT40 Tdp1-/- hTDP1 cells, no CPT, ATP luminescence, 48 h; Potency, µM (doses to about 46.2 µM), for the others: top-dose activity change, negative = growth inhibition, most hits filed as inhibitors; AID 686978, 2013; further: potency means the concentration at half of the fitted maximal effect; on the % scale 0 is the no-effect control and ±100 the full control effect; nearly all actives have a fitted effect of over 55% in size
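Seeded 400 DT40-hTDP1 cells/well (vehicle DMSO, no 20 nM CPT); pinned compounds; ≥48 hr at 37 °C; CellTiter-Glo luminescence as viability measure.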
TDP1 cell CPT: growth inhibition of DT40 Tdp1-/-;hTDP1 cells with camptothecin (screen for TDP1 inhibitors); chicken DT40 Tdp1-/-;hTDP1 cells + 20 nM CPT, ATP luminescence, 48 h; Potency, µM (top dose mostly 46.2 µM), without a hit: top-dose activity change, negative = growth inhibition, actives largely listed as inhibitors; actives 12% (n = 420,000); AID 686979; further: potency means the concentration at half of the fitted maximal effect; on the % scale 0 is the no-effect control and ±100 the full control effect; nearly all actives have a fitted effect of over 55% in size
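Chicken DT40 Tdp1-/- cells stably complemented with human TDP1 were seeded at 400 cells/well in medium containing 20 nM camptothecin, exposed to pin-transferred compounds, and grown at 37 °C for at least 48 hr. Viability was read as ATP luminescence.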
TGFb inhibitor: blocks TGF-b signaling; HepG2 CAGA-GFP TGF-b/SMAD3 reporter, GFP fluorescence, 18 h; TGF-beta stimulated, 500 pg/mL final; Potency, µM (series often up to 46.1 µM), inactives show top-dose activity, negative = inhibition, most hits filed as inhibitors; AID 588855; actives 1.2% (n = 410,000); further: potency means the concentration at half of the fitted maximal effect; on the % scale 0 is the no-effect control and ±100 the full control effect; nearly all actives have a fitted effect of over 65% in size
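Smad-responsive CAGA-GFP expression was quantified in HEPG2 cells exposed to compounds and 500 pg/mL final TGF-beta for 18 h at 37 degrees C; unstimulated wells defined full inhibition.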
IL-1B inflam inh: inflammasome signaling inhibition, IL-1 beta readout | THP-1 LPS/ATP IL-1B secretion, AlphaLISA, 16 h; hits give low values | activity change, % at 57.5 µM | actives 4.7% (n = 360,000); in the data active means activity change below about -50%; inconclusive means mostly about -30% to -49%; further: on the % scale 0 is the no-effect control and ±100 the full control effect
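THP-1 cells pretreated 1 hr with compounds (up to 57.5 uM final), then stimulated with LPS (250 ng/mL final) plus ATP (1.25 mM final); secreted IL-1B measured by AlphaLISA after 16 hr, decreased signal indicating inhibition.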
ASM inhibitor: human S-ASM enzyme inhibition; P17405; placental ASM, HMU-PC fluorogenic substrate, 60 min; Potency, µM (highest dose often 57.5 µM), for the others: at the top dose activity change, negative = inhibition, hits mostly inhibitors; actives 0.006% (n = 340,000); further: potency means the concentration at half of the fitted maximal effect
Target sequence (P17405 47-631 limits assumed): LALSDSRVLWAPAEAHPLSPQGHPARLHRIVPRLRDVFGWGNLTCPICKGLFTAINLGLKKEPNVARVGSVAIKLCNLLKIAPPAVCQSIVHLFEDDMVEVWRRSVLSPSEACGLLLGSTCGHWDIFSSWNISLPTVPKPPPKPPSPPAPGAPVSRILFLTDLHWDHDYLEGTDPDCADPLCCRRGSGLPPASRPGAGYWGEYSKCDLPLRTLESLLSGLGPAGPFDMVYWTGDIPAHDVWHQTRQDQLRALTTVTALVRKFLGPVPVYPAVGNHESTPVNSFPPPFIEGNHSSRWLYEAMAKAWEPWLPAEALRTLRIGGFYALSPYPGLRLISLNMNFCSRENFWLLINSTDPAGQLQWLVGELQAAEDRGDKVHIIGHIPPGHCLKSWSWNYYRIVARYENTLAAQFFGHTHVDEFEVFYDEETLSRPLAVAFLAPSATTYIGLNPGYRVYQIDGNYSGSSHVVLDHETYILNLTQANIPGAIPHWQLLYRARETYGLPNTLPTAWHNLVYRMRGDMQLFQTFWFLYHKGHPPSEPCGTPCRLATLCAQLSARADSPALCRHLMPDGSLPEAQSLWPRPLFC
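Human placenta-derived ASM enzyme was preincubated with compound for 10 minutes at room temperature, then given fluorogenic substrate HMU-PC0 (9 uM final) for 60 minutes at 37 °C; a pH 10 stop preceded fluorescence reading at Ex 386/Em 447 nm.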
HepG2 viability: counter-screen for TGF-b inhibitors: cytotoxicity in HepG2 cells; AID 588856; actives 0.76% (n = 410,000); Potency, µM (doses to about 46.1 µM), inactives show at the top dose activity change, negative = cytotoxicity, usual class: cytotoxic; HepG2 CAGA-GFP viability, ATP luminescence, 18 h; further: potency means the concentration at half of the fitted maximal effect
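HepG2 CAGA-GFP cells (1000/well, DMEM with 1% FBS) received compound, then TGF-beta at 500 pg/mL final, and were incubated 18 hours at 37 degrees C. Viability was read by CellTiter-Glo luminescence. Media-only wells were set as complete cell-killing and DMSO as no toxicity.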
Numbers without * were called inactive; ? = inconclusive; . = not tested or not shown; ! = not confirmed by another sample; [ ] = dose if it differs, or a comment. Compounds with a hit are over-represented: about 19% of the library has one in this group of screens. Unless noted, the call rests on the fitted dose curve; in most records, active means well fitted curve in the direction sought with a large enough effect; inconclusive means small, poorly fitted or top-dose-only effect, or another doubt; inactive means no such curve, though single readings can be large; an effect the other way counts as inactive or inconclusive.

SMILES	TDP1 cell noCPT	TDP1 cell CPT	TGFb inhibitor	IL-1B inflam inh	ASM inhibitor	HepG2 viability
CCCN(CCC)CCc1c[nH]c2ccc(C(N)=O)cc12	-5%[92.5 µM]	-9%[92.5 µM]	.	.	.	.
O=c1c2ccccc2nc(-c2ccoc2)n1-c1ccccc1	-26%	-26%	7%	-5	0%	-20%
COc1cc(CN2C(=O)NC(=O)C3(Cc4cc(C)ccc4N(C)C3)C2=O)cc(OC)c1 (stereo unspecified)	0.01µM*	?	4%	37	-1%	-3%
CN(C)C1(CNC(=O)Nc2ccc(Cl)c(Cl)c2)CCCCC1	?	?	?	-72*	2%	16µM*
COC(=O)C1=C(c2ccc3ccccc3c2)C[C@@H]2CC[C@H]1N2C(=O)NCCCOC(C)C	15µM*	?	-28%	7	-3%	-16%
CCOP(=O)(OCC)C(Nc1cccc([N+](=O)[O-])c1)c1ccc(OC)cc1 (stereo unspecified)	13µM*	?	15%	-13	-3%	-7%
CCC1CN1P1(=O)OCC(C)([N+](=O)[O-])CO1 (stereo unspecified)	?	?	-2%	-11	3%	-10%
COc1ccccc1-n1c(-c2ccoc2)nc2ccccc2c1=O	18µM*	12µM*	0%	5	4%	-20%
CCOC(=O)C(NC(=O)CC)(Nc1ccc(C(O)(C(=O)OCC)C(F)(F)F)cc1C)C(F)(F)F (stereo unspecified)	-13%	-18%	2%	-25	6%	-15%
COC(=O)c1cccc(NC(=O)c2ccc(S(=O)(=O)N(C)c3ccccc3OC)cc2)c1	12µM*	16µM*	-28%	45	.	-49%
O=C(O)C1(Br)CC12c1ccccc1-c1ccccc12 (stereo unspecified)	3%	15%	?	27	2%	-27%
CCC1(C2=NCCN2)Cc2ccccc2O1 (stereo unspecified)	4.7µM*!	4.7µM*!	-9%	7	0%	-2%
CCN(CC)C(=O)c1ccc(NC(=O)c2cn(-c3ccccc3)nc2-c2ccc(OC)cc2)cc1	?	?	5%	-5	-15%	4%
N[C@H](CP(=O)(O)O)C(=O)O	-3%	21%	.	.	.	.
CCOC(=O)[C@]12Cc3cc(OC)ccc3[C@H]1N(Cc1ccccc1)C(=O)c1cc(F)c(F)cc12	?	?	?	-21	6%	-8%
O=C(O)c1ccccc1SCC(=O)N1c2ccccc2Sc2ccccc21	-3%	-13%	?	16	7%	5%
C[C@@H]1O[C@@H](O[C@H]2C[C@@H](O)[C@]3(CO)[C@H]4[C@H](O)C[C@]5(C)[C@@H](C6COC(=O)C6)CC[C@]5(O)[C@@H]4CC[C@]3(O)C2)[C@H](O)[C@H](O)[C@H]1O (stereo partly specified)	?	-9%	?	0	6%	-50%
O=C1NC(=O)[C@]2(Cc3ccccc3N3CCN(c4ccccc4)CC32)C(=O)N1Cc1ccccc1 (stereo partly specified)	23µM*	21µM*	-21%	-23	-11%	-20%
Cc1cccc(Cn2cc(C=O)c3ccccc32)c1	?	?	1.1µM*	-24	-7%	-35%
COCCN1C(=NCCCOC(C)C)N[C@@H](c2ccccc2)C(C(=O)OC)=C1C	?	?	-21%	20	0%	-21%
COc1cccc(-c2nn(CCC#N)cc2C(=O)Nc2ccccc2Cl)c1	?	?	-15%	31	-1%	-22%
Cc1cccc(N2CCN(C(=O)CCCCn3c(=O)[nH]c4ccsc4c3=O)CC2)c1C	18µM*	?	?	.	.	-19%
CCCCC[C@@H]1CCCCC[C@@H](O)C[C@@H](O)[C@H](O)/C=C/C(=O)O1	?	-25%	.	-66*	.	.
CC(C)C12CN3CC(C(C)C)(CN(C1)C3c1ccccn1)C2=O (stereo unspecified)	-19%	-27%	-12%	.	.	-2%
CC(C)Oc1ccc(CC2(CCc3ccncc3)C(=O)NC(=O)NC2=O)cc1	?	-22%	1%	14	-2%	1%
SMILES	TDP1 cell noCPT	TDP1 cell CPT	TGFb inhibitor	IL-1B inflam inh	ASM inhibitor	HepG2 viability
CN(C(=O)COC(=O)c1cn(C)c2ccccc12)C1CCCCC1	-4%	-24%	-18%	-50*	0%	-15%
COC(=O)C1=C(c2ccc(S(C)(=O)=O)cc2)C[C@@H]2CC[C@H]1N2C(=O)NCCNC(C)=O	.	2%	?	1	6%	10%
Cc1ccc(-c2nc(CS(=O)CC(=O)NC3CCCC(C)C3C)c(C)o2)cc1 (stereo unspecified)	11%	-17%	?	-54*	-1%	1%
CCCCC/C=C\C/C=C\C/C=C\C/C=C\CCCC(=O)O	24µM*!	30µM*!	.	.	.	.
C[C@]12CC[C@H](O)CC1=CC[C@@H]1[C@@H]2CC[C@]2(C)C(=O)CC[C@@H]12	?	?	1%	57	0%	-1%
CCOc1cc2c(cc1OCC)-n1cccc1C(c1ccc(OC)c(O)c1)NC2 (stereo unspecified)	18µM*	?	0%	?	2%	-38%
C(=C/c1ccccc1)/CN1CCN(CCOC(c2ccccc2)c2ccccc2)CC1	12µM*	6.7µM*	.	.	.	.
CCC(=O)Nc1ccc(C(=O)OCc2ccccc2Cl)cc1	?	?	8%	1	-15%	-7%
CCCCC[C@@H]1CCCCC[C@@H](O)C[C@@H](O)[C@@H](O)/C=C/C(=O)O1	-34%	?	.	-15	.	.
CCCCCCC(=O)c1c(O)n(-c2ccc(OC)cc2)c(=O)[nH]c1=O (tested in a mixture with another compound)	26µM*	-29%	9%	20	1%	-5%
O=c1[nH]c2ccccc2n1CCCN1CCC(n2c(=O)[nH]c3cc(Cl)ccc32)CC1	24µM*!	?	?	?	-2%	-39%
CCc1ccc([C@H]2[C@@H]3C(=O)C[C@@H]4C(=O)N(Cc5ccccc5)C(=O)[C@@H]4[C@@H]3CN2S(=O)(=O)c2ccc(C)cc2)cc1	?	?	?	-15	.	2%
CO/C=C(/C(=O)OC)c1ccccc1Oc1cc(Oc2ccccc2C#N)ncn1	0.22µM*	0.24µM*	.	.	.	.
CCOc1cc(C2NCc3ccccc3-n3cccc32)ccc1OC (stereo unspecified)	-27%	-17%	6%	?	2%	-26%
CCN(CC)c1ccc(/C=C2/C(=O)NC(=O)N(Cc3ccco3)C2=O)cc1	-3%	-1%	-3%	-64*	-1%	-1%
